For 14 compounds, growth results are on record in PubChem BioAssay (NCI).

Holding throughout (experiment): NCI-60 one-dose screen, 48 h (100 = growth as untreated, 0 = no growth, -100 = all killed)
What all share (conditions): 10 µM

Assay [1] concerns NCI-H23 lung.
For assay [2], the system named is NCI-H226 lung.
The subject of assay [3] is NCI-H322M lung.
Assay [4] relates to HOP-62 NSCLC.
Assay [5] has as its system NCI-H460 lung.
Assay [6] deals with HOP-92 NSCLC.
In assay [7] the test system is NCI-H522 lung.
Assay [8] has as its system A549/ATCC NSCLC.
Assay [9] concerns 786-0 renal.
The test system of assay [10] is COLO 205 colon.

Several values for one entry are separate records, joined by “and”; a condition that tells them apart may be missing. Equal entries are not always repeated. Compounds without any hit were thinned out: in the full panel of roughly 83,000, 20% have a hit.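 Growth was measured after 48 h exposure to one concentration of compound in 96-well plates. Values under 10 count as active.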 Unmarked numbers belong to inactive results. Activity calls are given as the source filed them.

With `CC(Cc1ccc2c(c1)OCO2)NN` (configuration not stated), the growth is 90.5% in [1]; 87.1% in assay [2]; 99.5% in [3]; 73.9% in [4]; 105% in assay [5]; 76.6% in assay [6]. Further, the growth in [7] is 84%; in assay [8] it was 82.8%; in assay [9], 88.2%; in [10], 99%.
Take `COS(=O)(=O)c1ccccc1`: the growth was 98.5% in assay [1]; 107% in assay [2]; 106% in assay [3]; 102% in assay [4]; 112% in assay [5]; 105% in [6]. Besides, the growth in [7] is 111%; in assay [8], 105%; in [9], 115%; in assay [10], 113%.
Turning to `O=[N+]([O-])c1cc[n+]([O-])c2ccccc12`, the growth in [1] was -72.1% (active); in assay [2], -17.8% (active); in assay [3] it was -18.3% (active); in assay [4], -47.9% (active); in assay [5] it was -58.4% (active); in [6], -41.6% (active). Moreover, the growth in assay [7] is -61.6% (active); in [8], -25.1% (active); in assay [9] it was -49.2% (active); in assay [10], -74.9% (active).
For the compound `O=C1CCC(=O)N1SC(Cl)(Cl)Cl`, the growth is 108% in [1]; 101% in assay [2]; 106% in assay [3]; 113% in [4]; 108% in assay [5]; 105% in [6]. Besides, the growth in assay [7] was 80.4%; in [8], 107%; in assay [9], 106%; in assay [10], 112%.
On to `CN(C)CC1(N)C(=O)NC(=O)NC1=O`, for which the growth in [1] is 98.6%; in [2], 87.7%; in [3], 104%; in assay [4] it was 98.1%; in assay [5], 107%; in [6], 112%. Also, the growth is 96.4% in [7], 94.2% in assay [8] and 102% in assay [9].
With `O=[N+]([O-])c1ccc(Br)c([N+](=O)[O-])c1`, the growth was 108% in assay [1]; 101% in assay [2]; 115% in assay [3]; 115% in assay [4]; 94.8% in assay [5]; 109% in assay [6]. For the same compound, the growth in assay [7] is -28.5% (active); in assay [8] it was 104%; in assay [9] it was 108%; in [10] it was 0.504% (active).
`S=C=NCCc1ccccc1`: the growth in assay [1] is 20%; in assay [2], 85.8%; in assay [3], 110%; in assay [4] it was 85.2%; in [5], 58.5%; in assay [6], 56.5%. Further, the growth is 44.1% in assay [7], 61.7% in [8], 71.5% in assay [9] and 63.1% in assay [10].
`O=[N+]([O-])c1ccc(N2CCOCC2)c2c1no[n+]2[O-]`: the growth in assay [1] is 13.1%; in [2], 35.7%; in assay [4] it was 8.11% (active); in [5], 6.53% (active); in [6], -31.9% (active); in assay [7], -70.5% (active). In addition, the growth in assay [8] is 21.4%; in assay [9], -12.8% (active); in assay [10], -53.1% (active).
As to `C[C@@H]1C[C@@H]([C@H](O)CC2CC(=O)NC(=O)C2)C(=O)[C@@H](C)C1`, the growth in assay [1] was -3.78% (active); in assay [2], 11.6%; in [3], 2.7% (active); in [4], 3.86% (active); in assay [5], 4.51% (active); in [7], -15.6% (active). Moreover, the growth is 0.381% (active) in assay [8], 0.349% (active) in [9] and -14.9% (active) in assay [10].
Turning to `Oc1ccccc1-c1ccccc1`, the growth is 98.9% and 104% in [1]; 104% and 99.3% in assay [2]; 101% and 103% in [4]; 104% in assay [5]; 98.7% and 112% in assay [6]; 95.2% in assay [7]. Besides, the growth in assay [8] is 100% and 95.8%; in [9], 105%; in [10], 110% and 112%.
Consider `O=C(CBr)Nc1ccc(Cl)cc1`, for which the growth is 81.2% in assay [1]; 91.2% in assay [2]; 101% in assay [3]; 106% in assay [5]; 91.9% in assay [6]; -67.2% (active) in assay [7]. Also, the results for the growth in assay [8], in assay [9] and in assay [10] were 100%, 56.6% and -3.53% (active), respectively.
Regarding `CS(=N)(=O)CCC(N)C(=O)O` (configuration not stated), the growth in assay [1] is 95.2%; in assay [2], 101%; in assay [4], 98.3%; in assay [5], 112%; in assay [6], 106%; in [7] it was 96.9%. Moreover, the growth is 97.8% in assay [8], 102% in [9] and 122% in [10].
With `CC(C)C1(NC(=O)C2CC3c4cccc5[nH]cc(c45)CC3N(C)C2)OC2(O)C3CCCN3C(=O)C(Cc3ccccc3)N2C1=O` (configuration not stated), the growth in assay [1] was 99.4%; in [2], 103%; in assay [3] it was 118%; in [4] it was 110%; in [5], 109%; in [7], 82.1%. Also, the growth is 107% in [8], 96.3% in assay [9] and 106% in [10].
With `CC1CCC2(OC1)OC1C(O)C3C4CCC5CC(OC6OC(CO)C(OC7OC(CO)C(O)C(OC8OCC(O)C(O)C8O)C7OC7OC(CO)C(O)C(OC8OC(CO)C(O)C(O)C8O)C7O)C(O)C6O)C(O)CC5(C)C4CCC3(C)C1C2C` (configuration not stated), the growth in [1] was -51.5% (active); in assay [2], -50.1% (active); in assay [4], -95.3% (active); in assay [5], 5.81% (active); in assay [6] it was -3.92% (active); in assay [7], -71.4% (active). Also, the growth in assay [8] was -40.2% (active); in [9] it was -92% (active); in [10], 22.7%.
